The source made the active and inactive calls.
Key:
[1] = E. coli DRC41 culture turbidity changes, primary screen, E. coli filamentation inducer project, strain DRC41, OD650, 48 h (AID 1152);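 further: E. coli MC1000 strain DRC41 lacking acrAB efflux pump and sulA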; settings: E. coli DRC41 (acrAB sulA), higher = more signal, called active from +8 up or from −8 down
[2] = small-molecule binders of probe aLefty1, primary screen, biochemical, small-molecule microarray, 635/667 nm fluorescence (AID 1153); settings: higher = more signal;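 further: score merges spot fluorescence with signal-to-noise ratio from the scanned slide images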
[3] = PSAC antagonists in infected red cells, primary screen, cell-based, P. falciparum Indochina, OD700, 1 h (AID 1154); settings: P. falciparum Indochina infected RBC osmotic lysis, higher = more signal, called active from +8 up or from −8 down
[4] = PSAC antagonists in infected red cells, primary screen, cell-based, P. falciparum Indochina, OD700, 2 h (AID 1155);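 further: lysis reports solute entry through the parasite surface anion channel PSAC; channel blockers reduce lysis of infected cells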; settings: P. falciparum Indochina infected erythrocytes, osmotic lysis OD700; higher = more signal, called active from +8 up or from −8 down
[5] = osmotic lysis modulators in infected erythrocytes, primary screen, PSAC antagonist project, cell-based, P. falciparum Indochina, OD700, 3 h (AID 1156); settings: higher = more signal, called active from +8 up or from −8 down
[6] = PSAC antagonists in infected red cells, primary screen, cell-based, P. falciparum Indochina, OD700, 18 h (AID 1157); settings: P. falciparum Indochina infected erythrocytes, osmotic lysis OD700, 18 h; higher = more signal, called active from +8 up or from −8 down
[7] = modulators of S6 phosphorylation in cells, primary screen, cell-based, A549, cytoblot, luminescence, serum-stimulated (AID 1158); settings: A549 phospho-S6 cytoblot, 5 h, higher = more signal;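 further: serum-stimulated A549 lung adenocarcinoma cells; signal is phosphorylated S6 detected by cytoblot immunostaining with HRP secondary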
[8] = biological target: NADPH oxidase 2 (Homo sapiens) (UniProt P04839); experiment: NOX2-dependent H2O2 signal modulators, primary screen, NOX inhibitor project, cell-based, HEK293-NOX2, PMA-stimulated, Amplex Red fluorescence (AID 1159); settings: 45 min, higher = more signal, called active from +8 up or from −8 down; further: test concentration not given here
[9] = biological target: NADPH oxidase 4 (Homo sapiens) (UniProt Q9NPH5); experiment: NOX4-dependent H2O2 signal modulators, primary screen, NOX inhibitor project, cell-based, HEK293-NOX4, tetracycline-induced, Amplex Red fluorescence (AID 1160); settings: 45 min, higher = more signal, called active from +8 up or from −8 down
[10] = biological target: NADPH oxidase 5 (Homo sapiens) (UniProt Q96PH1); experiment: NOX5-dependent H2O2 signal modulators, primary screen, NOX inhibitor project, cell-based, HEK293-NOX5, Amplex Red fluorescence (AID 1161); settings: HEK293-NOX5, ionomycin, 45 min, higher = more signal
[11] = A549 cell viability effects, profiling panel, calcein-AM fluorescence, 48 h, basal (AID 1162); settings: higher = more signal; further: test concentration not given here
[12] = adipocyte viability effects, profiling panel, cell-based, 3T3-L1 adipocytes, calcein-AM fluorescence, 48 h, basal (AID 1163); settings: 3T3-L1 adipocytes viability, higher = more signal; further: test concentration not given here
[13] = HepG2 cell viability effects, profiling panel, calcein-AM fluorescence, 48 h, basal (AID 1164); settings: higher = more signal; further: test concentration not given here
[14] = MM1S cell viability effects, profiling panel, calcein-AM fluorescence, 48 h, basal (AID 1165); settings: higher = more signal;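 further: viability of MM1S multiple myeloma cells under basal unstimulated conditions; test concentration not given here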
[15] = basal RPMI8226 viability, no added stimulus, profiling panel, cell-based, calcein-AM fluorescence, 48 h, PK04 Diversity Set (AID 1166); settings: RPMI8226 myeloma viability, higher = more signal;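 further: cells grown under basal conditions without added stimulus; test concentration not given here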
[16] = basal HepG2 mitochondrial membrane potential changes, profiling panel, cell-based, JC-1 fluorescence, 24 h, 100 nL compound (AID 1167); settings: higher = more signal; further: test concentration not given here
[17] = basal 3T3-L1 adipocyte mitochondrial potential changes, profiling panel, cell-based, JC-1 fluorescence, 3T3-L1 adipocytes, 24 h, 100 nL compound (AID 1168); settings: JC-1 mitochondrial fluorescence, higher = more signal, called active from +8 up or from −8 down; further: test concentration not given here
[18] = basal RPMI8226 mitochondrial membrane potential changes, profiling panel, cell-based, JC-1 fluorescence, 24 h, 100 nL compound (AID 1169); settings: RPMI8226 myeloma, JC-1 mitochondrial potential fluorescence, higher = more signal; further: test concentration not given here
[19] = basal MM1S mitochondrial membrane potential changes, profiling panel, cell-based, JC-1 fluorescence, 24 h, 100 nL compound (AID 1170); settings: higher = more signal; further: test concentration not given here
[20] = A549 lung cancer cell viability effects, profiling panel, resazurin fluorescence, 24 h, PK04 Diversity Set (AID 1171); settings: higher = more signal, called active from +8 up or from −8 down; further: test concentration not given here

Sequence of NADPH oxidase 4 (Homo sapiens) (Q9NPH5 whole entry, looked up): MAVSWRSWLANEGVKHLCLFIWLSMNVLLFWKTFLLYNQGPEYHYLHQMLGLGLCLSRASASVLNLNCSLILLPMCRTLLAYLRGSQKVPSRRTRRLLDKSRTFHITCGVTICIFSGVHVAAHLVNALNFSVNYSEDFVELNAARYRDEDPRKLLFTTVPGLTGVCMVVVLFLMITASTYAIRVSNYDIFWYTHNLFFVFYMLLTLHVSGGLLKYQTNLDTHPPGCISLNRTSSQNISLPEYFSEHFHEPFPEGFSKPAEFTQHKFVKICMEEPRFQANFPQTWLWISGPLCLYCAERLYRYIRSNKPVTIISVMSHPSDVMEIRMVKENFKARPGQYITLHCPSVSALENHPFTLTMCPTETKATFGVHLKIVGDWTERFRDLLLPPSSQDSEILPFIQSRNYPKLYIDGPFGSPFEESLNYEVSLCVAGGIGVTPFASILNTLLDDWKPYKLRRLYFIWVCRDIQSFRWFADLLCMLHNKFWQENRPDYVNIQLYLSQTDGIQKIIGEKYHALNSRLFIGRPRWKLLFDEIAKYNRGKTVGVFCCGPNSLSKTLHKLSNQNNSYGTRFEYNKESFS
Sequence of NADPH oxidase 5 (Homo sapiens) (Q96PH1 whole entry, looked up): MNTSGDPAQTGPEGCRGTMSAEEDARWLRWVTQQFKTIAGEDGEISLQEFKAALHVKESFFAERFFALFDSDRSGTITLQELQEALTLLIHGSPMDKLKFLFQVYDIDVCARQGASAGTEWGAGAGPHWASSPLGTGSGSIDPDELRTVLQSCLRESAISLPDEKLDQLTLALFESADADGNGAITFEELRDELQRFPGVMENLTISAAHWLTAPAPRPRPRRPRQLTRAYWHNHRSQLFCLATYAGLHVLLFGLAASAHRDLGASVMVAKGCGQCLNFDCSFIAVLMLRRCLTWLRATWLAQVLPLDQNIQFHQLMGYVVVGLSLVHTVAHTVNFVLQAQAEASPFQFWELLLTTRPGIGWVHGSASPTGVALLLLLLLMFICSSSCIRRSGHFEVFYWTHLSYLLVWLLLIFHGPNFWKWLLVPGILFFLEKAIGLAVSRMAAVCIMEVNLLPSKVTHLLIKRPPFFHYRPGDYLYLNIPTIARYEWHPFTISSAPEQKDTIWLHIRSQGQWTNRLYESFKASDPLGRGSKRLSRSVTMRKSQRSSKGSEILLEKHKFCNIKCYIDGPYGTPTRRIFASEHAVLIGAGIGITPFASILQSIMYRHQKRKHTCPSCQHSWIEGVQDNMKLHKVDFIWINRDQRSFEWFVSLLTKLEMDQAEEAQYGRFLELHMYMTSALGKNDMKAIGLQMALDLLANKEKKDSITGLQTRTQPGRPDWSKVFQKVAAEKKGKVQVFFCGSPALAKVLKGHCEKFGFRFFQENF
Sequence of NADPH oxidase 2 (Homo sapiens) (P04839 whole entry, looked up): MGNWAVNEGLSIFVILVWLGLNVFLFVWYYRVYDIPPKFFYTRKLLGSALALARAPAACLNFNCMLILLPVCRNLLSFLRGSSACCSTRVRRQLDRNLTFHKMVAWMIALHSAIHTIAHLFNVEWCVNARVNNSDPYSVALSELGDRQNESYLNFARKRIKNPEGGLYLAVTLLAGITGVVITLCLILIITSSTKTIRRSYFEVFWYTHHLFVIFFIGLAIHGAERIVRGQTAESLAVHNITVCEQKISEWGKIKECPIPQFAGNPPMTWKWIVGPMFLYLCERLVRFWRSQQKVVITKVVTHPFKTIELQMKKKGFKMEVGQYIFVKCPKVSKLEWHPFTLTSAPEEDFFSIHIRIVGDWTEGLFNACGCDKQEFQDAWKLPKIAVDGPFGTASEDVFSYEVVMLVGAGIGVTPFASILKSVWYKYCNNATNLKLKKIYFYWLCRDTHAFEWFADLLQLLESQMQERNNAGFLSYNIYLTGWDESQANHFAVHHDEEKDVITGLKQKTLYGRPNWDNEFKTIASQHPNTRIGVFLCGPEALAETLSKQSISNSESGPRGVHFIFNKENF

| Structure (SMILES) | z-score [1] | composite z-score [2] | z-score [3] | z-score [4] | z-score [5] | z-score [6] | z-score [7] | z-score [8] | z-score [9] | z-score [10] | z-score [11] | z-score [12] | z-score [13] | z-score [14] | z-score [15] | z-score [16] | z-score [17] | z-score [18] | z-score [19] | z-score [20] |
| --- | --- | --- | --- | --- | --- | --- | --- | --- | --- | --- | --- | --- | --- | --- | --- | --- | --- | --- | --- | --- |
| COCC1=C([C@H](O)CCc2ccccc2)[C@H](CO)n2c(=O)n(-c3ccccc3)c(=O)n2C1 | 3.47 (inactive) | -0.409 | 2.67 (inactive) | -0.913 (inactive) | -0.618 (inactive) | -1.61 (inactive) | 1.72 | -0.638 (inactive) | -2.05 (inactive) | -0.659 | 0.119 | 0.102 | 0.925 | 0.572 | -0.221 | -0.835 | -0.596 (inactive) | -0.309 | -1.37 | -0.619 (inactive) |
| C=CCC(OC(C)=O)[C@@H]1[C@@H](N(Cc2cc3ccccc3o2)C(=O)c2ccc(-c3ccccc3)cc2)c2cc(OCCCO)ccc2N1C(=O)c1ccc2ccccc2n1 (stereo not given in full) | 0.803 (inactive) | -0.0534 | 1.01 (inactive) | 0.698 (inactive) | -0.44 (inactive) | 0.655 (inactive) | -0.113 | 1.88 (inactive) | -0.895 (inactive) | 1.66 | 0.704 | 0.242 | 1.43 | 0.479 | -0.11 | 2.66 | 0.229 (inactive) | -0.202 | 1.32 | 0.967 (inactive) |
| COC(=O)[C@@]1(Cc2ccc(F)cc2)[C@H]2c3cc(C(=O)N(C)C)n(CCn4cc([N+](=O)[O-])nc4C)c3C[C@H]2CN1C(=O)c1ccccc1 | -2.34 (inactive) | 0.0861 | 0.496 (inactive) | 0.288 (inactive) | 0.0718 (inactive) | 0.544 (inactive) | 0.0938 | 0.762 (inactive) | -0.00316 (inactive) | -0.683 | -0.771 | -0.417 | 0.346 | -0.737 | 0.211 | 0.443 | -0.596 (inactive) | 0.0282 | -0.54 | -0.792 (inactive) |
| C=C(CC1([C@@H](NP(=O)(c2ccccc2)c2ccccc2)[C@H]2C[C@@H]2CCN(C(=O)OCC)S(=O)(=O)c2ccc(C)cc2)CC1)c1ccccc1 | -1.42 (inactive) | 0.723 | 2.02 (inactive) | 0.939 (inactive) | 2.36 (inactive) | 1.28 (inactive) | 0.603 | 0.464 (inactive) | -1.66 (inactive) | -3.34 | -2.02 | 1.2 | -1.12 | -0.798 | -3.89 | 4.8 | -1.47 (inactive) | -0.699 | -1.09 | 0.789 (inactive) |
| Cc1ccc(F)cc1S(=O)(=O)N[C@@H]1CCN(Cc2ccc3c(c2)OCO3)C1 | -3.25 (inactive) | -0.0984 | 1.36 (inactive) | 0.491 (inactive) | 0.076 (inactive) | 0.329 (inactive) | -0.0688 | -0.438 (inactive) | -0.228 (inactive) | -0.687 | 0.923 | -0.447 | 0.326 | 0.361 | -0.525 | -0.184 | -0.0208 (inactive) | 0.302 | -0.591 | -0.156 (inactive) |
| O=C1O[C@H](c2ccccc2)[C@H](c2ccccc2)N2[C@H]1[C@@H](C(=O)NC[C@H](O)c1ccccc1)[C@]1(C(=O)Nc3ccc(C#CCCO)cc31)[C@H]2c1ccccc1OCCO | 0.631 (inactive) | 0.0752 | 2.45 (inactive) | 0.612 (inactive) | 0.478 (inactive) | 0.786 (inactive) | 0.288 | 2.14 (inactive) | 1.35 (inactive) | 1.6 | -0.661 | 1.43 | -1.12 | -0.751 | -1.41 | -0.864 | 2.89 (inactive) | -0.72 | -0.341 | 1.86 (inactive) |
| C=CC(CO)NC(=O)OCC1c2ccccc2-c2ccccc21 (stereo not given) | -0.878 (inactive) | -0.188 | -0.0039 (inactive) | -0.124 (inactive) | -1.03 (inactive) | 0.182 (inactive) | 0.078 | -0.385 (inactive) | 0.0866 (inactive) | 0.23 | -0.454 | 0.351 | -0.479 | -1.07 | 0.0644 | -0.692 | 0.386 (inactive) | 0.534 | 0.128 | -0.62 (inactive) |
| CC(C)(C)OC(=O)CC[C@]1(C(=O)N2CCOCC2)N=C(c2ccc(OCCCO)cc2)O[C@H]1c1ccccc1CN=[N+]=[N-] | -0.47 (inactive) | 0.705 | 13.9 (active) | 1.71 (inactive) | 1.05 (inactive) | 0.421 (inactive) | 0.705 | -1.34 (inactive) | 0.181 (inactive) | -0.476 | -0.385 | 0.0723 | 0.209 | -0.411 | -0.563 | 0.432 | -0.0219 (inactive) | -0.166 | -0.324 | 0.734 (inactive) |
| CCCCC(=C=CC[C@H](O)c1ccc(OCCO)cc1)C[C@H](O)c1ccccn1 | 0.558 (inactive) | -0.0536 | 15.4 (active) | 2.3 (inactive) | 1.11 (inactive) | 1.07 (inactive) | 0.433 | 1.26 (inactive) | 0.364 (inactive) | -1.34 | 1.47 | -0.398 | 0.701 | -0.556 | -0.585 | -0.0776 | -0.794 (inactive) | -0.485 | -0.603 | 1.07 (inactive) |

From PubChem BioAssay
